# Test results taken from PubChem BioAssay (NCI).
# About 83,000 compounds went through this panel and 20% of them were active in at least one assay; those are over-represented in the sample as a whole.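 Plates (96-well) were seeded with cells, treated with compound at one concentration, and incubated for 48 hours before percent growth was determined.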 Values without a mark were called inactive. The source made the active and inactive calls. Rule for the calls: active = growth percent below 10; inactive = the rest.
# Tested on: HL-60(TB) leukemia
# Test: NCI-60 one-dose screen, 48 h (100 = growth as untreated, 0 = no growth, -100 = all killed)
# Settings: 10 µM unless noted
row,Structure (SMILES),growth
1,CC(=O)OC[C@]12CC[C@@H](C(=O)/C=C/c3cccnc3)[C@@H]1[C@H]1CC[C@@H]3[C@@]4(C)CC[C@H](OC(C)=O)C(C)(C)[C@@H]4CC[C@@]3(C)[C@]1(C)CC2,-15.1% (active)
2,C=C(C)[C@@H]1CC[C@]2(C(=O)N3CCN(C)CC3)CC[C@]3(C)[C@H](CC[C@@H]4[C@@]5(C)CC[C@H](OP(=O)(OCC)OCC)C(C)(C)[C@@H]5CC[C@]43C)[C@@H]12,42.2%
3,COc1cccc2c1[C@H](OC)[C@]13O[C@@]1(C2=O)[C@H](O)[C@H](C)[C@@](O)(C(=O)[C@@H]1O[C@H]1C)[C@@H]3O,-46.6% (active)
4,C=CCn1c(SCC(=O)Nc2ccc(C(=O)/C=C/c3cc(OC)c(OC)c(OC)c3)cc2)nnc1-c1c[nH]c2ccccc12,-15.1% (active)
5,Brc1ccc(-c2cc(-c3ccc4c(c3)OC=CO4)n[nH]2)s1,78.8%
6,COc1ccc(-c2nc3ccc(-c4nnc(SCC(=O)Nc5ccc(C(=O)/C=C/c6ccc(Cl)cc6)cc5)o4)cc3[nH]2)cc1,94.1%
7,COC(=O)c1[nH]nc2c1C1(C(=O)N(C)c3ccccc31)C(C#N)=C(N)O2 (centres undefined),107%
8,O=C(C[n+]1ccnc2ccccc21)c1ccc(O)c(O)c1,-24.7% (active)
9,COc1cccc(NC2=CC(=O)C(C)=C(C)C2=O)c1,3.49% (active)
10,Oc1c(Cl)cc(Cl)c2ccc(CN3CCCCC3)nc12,32.9%
11,OC1CCc2c(-c3ccc4ncnc(N5CCc6cc(F)c(Cl)cc65)c4c3)cncc21 (centres undefined),34.3%
12,Fc1ccc(-c2cc3nc(C(Cl)Cl)nc(-c4cccs4)n3n2)cc1,-2% (active)
13,O=C(NNc1nc2cc(F)c(F)cc2n2c(CN3CC4CNCC4C3)ccc12)c1ncccn1 (centres undefined),-30.7% (active)
14,N#Cc1c(-c2ccc(F)cc2)nc2c(C#N)c(Nc3ccccc3)nn2c1N,104%
15,CN1CCN(Cc2ccc(NC(=O)c3cncc(C#Cc4cnc5[nH]ncc5c4)c3)cc2C(F)(F)F)CC1,8.94% (active)
16,CNC(=O)c1cc(-n2ccc3cc(NC(=O)Nc4ccc(N5CCOCC5)c(C(F)(F)F)c4)ccc32)ccn1,-37.1% (active)
17,O=C1C[C@@H](c2ccccc2)Oc2c(Cc3ccccc3O)c(O)c(Cc3cc(Cc4cc(Cc5ccccc5O)ccc4O)ccc3O)c(O)c21,95.1%

row,Structure (SMILES),growth
1,O=C(CSc1nnc(-c2ccc(Cl)cc2)n1-c1ccccc1)Nc1ccccc1Cl,91.8%
2,CCNC(=O)Oc1ccc(/C(=C(/C)c2ccc(Cl)cc2)c2ccc(OCCN3CCCC3)cc2)cc1,56.2%
3,CN1C(=O)/C(=C/C=C/c2ccco2)SC1=S,99.6%
4,CCCCCc1ccc(S(=O)(=O)Nc2cccc(-c3csc(NC(=O)CNCCN(C)C)n3)c2)cc1,63%
5,O=C(/C=C/c1cccc(C(F)(F)F)c1)Nc1cccc(C(F)(F)F)c1,38.3%
6,O=c1/c(=C\c2ccc(-c3ccccc3)o2)sc2nc(-c3ccccc3)nn12,107%
7,CCc1cccc2c3c(sc12)C(c1ccc(OC)cc1)C(C#N)=C(/N=C/c1ccc(Cl)cc1)O3 (centres undefined),2.87% (active)
8,Nc1nc(Nc2ccccc2SSc2ccccc2Nc2nc(N)nc(-c3cccc(Br)c3)n2)nc(-c2cccc(Br)c2)n1,83%
9,CN(C)CCCOc1c2ccc(Cl)cc2nc2c1oc1ccccc12,-19.3% (active)
10,NS(=O)(=O)c1ccc(-n2cc(CN3CCCCC3)nn2)cc1,101%
11,Cc1ccc(/C=C/c2nn3c(-c4ccco4)nnc3s2)cc1C,91.4%
12,CC1=CC(=O)C2=C(C)CC(OC(=O)CCc3ccccc3)[C@@H]3[C@H](OC(=O)[C@@H]3C)[C@@H]12 (some centres undefined),87.9%
13,COc1ccc([C@@H]2[C@@H](O)C(=O)N2c2cc(OC)c(OC)c(OC)c2)cc1F,-15.8% (active)
14,Oc1ccc(CSc2nnc(-c3cnccn3)n2-c2ccccc2)c2cccnc12,14.4%
15,COc1ccc(C(=O)/C=C/c2ccc(Oc3nc(NCCO)nc(N4CCOCC4)n3)c(OC)c2)cc1,15.5%
16,Cc1[nH]nc2ncc(C#Cc3cncc(C(=O)Nc4ccc(CN5CCN(C)CC5)c(C(F)(F)F)c4)c3)cc12,13.6%
17,C=C(C)[C@@H]1CC[C@]2(COCCCNCCCN)CC[C@]3(C)[C@H](CC[C@@H]4[C@@]5(C)CC[C@H](O)C(C)(C)[C@@H]5CC[C@]43C)[C@@H]12,-28.1% (active)
